The campaign covered roughly 220,000 compounds. About 2,000 (0.91%) were called active. Inconclusive results (about 2%) are left out. Only a sample is shown. Measured potencies and affinities stand elsewhere. A number with no mark means an inactive call. Rule as the data show it: inconclusive = inhibition above about 80% without an active follow-up result; inactive = below that; test concentration not stated here.

A short description of this assay: M. tuberculosis H37Rv growth inhibitors, H37Rv strain (AID 1626).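 Also: bacteria incubated seven days before Alamar blue readout; 0% = bacteria only wells and 100% = bacteria with antibiotic wells.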 The conditions noted are these: hits give high values, concentration not given here.
Consider `O=C(O)CC(CNS(=O)(=O)c1cccc2nsnc12)c1ccccc1` (stereo unspecified), for which the inhibition is 2.51%.

As for `O=C1CC(c2nc3ccccc3[nH]2)CN1c1cccc(C(F)(F)F)c1` (stereo unspecified), the inhibition was 2.87%.

Turning to `CN1CCN(C(=S)c2ccc(-c3cccc(Cl)c3Cl)o2)CC1`, the inhibition is 2.93%.

Take `Nc1c(Cl)ncnc1N/N=C/c1cccnc1`: the inhibition is 3.93%.

In the case of `Cn1c(N2CCOCC2)cc(=O)n(C)c1=O`, the inhibition was -3.19%.

As to `COc1ccc(CCNC(=O)CSCc2ccc([N+](=O)[O-])cc2)cc1OC`, the inhibition was -5.73%.

Consider `CCN(CC)c1ccc(C(=O)OCC(=O)Nc2ccc3[nH]c(=O)[nH]c3c2)cc1`, for which the inhibition was 6.23%.

As for `O=C(Nc1ccc(Br)cc1)C1CCCN(S(=O)(=O)c2cccnc2)C1` (stereo unspecified), the inhibition was -3.26%.

As to `C=CCn1c(CNC(=O)c2ccco2)nnc1SCC(=O)Nc1cccc(F)c1`, the inhibition is 2.84%.

Consider `CCn1c(SCc2nc3ccccc3c(=O)[nH]2)nc2ccccc21`, for which the inhibition is 11.6%.

For the molecule `COc1ccc2cc(C#N)c(N3CCN(C(=O)c4ccccc4C)CC3)nc2c1`, the inhibition is 7.93%.

For `COc1ccc2nc(N3CCC(O)CC3)c(C#N)cc2c1`, the inhibition was 1.43%.

Consider `CC(C)CCNC(=O)CCn1c(=S)oc2ccccc21`, for which the inhibition was -7.67%.

`CC(=O)c1ccc(NC(=O)C(C)N2CCN(C/C=C/c3ccccc3)CC2)cc1` (stereo unspecified): the inhibition was 53.1%.

Consider `Fc1ccc(CSc2nnc(-c3cccnc3)n2Cc2ccco2)cc1`, for which the inhibition was -3.79%.

Turning to `CCCc1nc2c(sc3nc4c(cc32)COC(C)(C)C4)c(=O)n1Cc1ccco1`, the inhibition is -1.51%.

Take `CCCCOC(=O)Nc1sc2c(c1C(=O)OC)CCC2`: the inhibition was -0.74%.

On to `S=c1[nH]nc(CSCc2ccccc2Cl)n1C1CCCCC1`, for which the inhibition is 4.24%.

Take `C#CCOCCOCCOCCNc1nc(N2CCN(C(=O)[C@H]([C@@H](C)CC)n3cc([C@@H](N)CC(C)C)nn3)CC2)nc(N2CCN(C(=O)[C@H](Cc3cc4ccccc4[nH]3)n3cc([C@@H](N)C(C)CC)nn3)CC2)n1` (stereo partly specified): the inhibition was 45.6%.

On to `C#CCOCCOCCOCCNc1nc(N2CCOCC2)nc(N2CCN(C(=O)[C@H](Cc3cc4ccccc4[nH]3)n3cc([C@@H](N)Cc4ccc(O)cc4)nn3)CC2)n1`, for which the inhibition was 52%.

Consider `C#CCOCCOCCOCCNc1nc(N2CCN(C(=O)[C@H](CCCCN)n3cc([C@@H](N)CC(C)C)nn3)CC2)nc(N2CCN(C(=O)[C@H](Cc3cc4ccccc4[nH]3)n3cc([C@@H](N)Cc4ccc(O)cc4)nn3)CC2)n1`, for which the inhibition was 59%.

On to `C#CCOCCOCCOCCNc1nc(N2CCN(C(=O)[C@H]([C@@H](C)CC)n3cc([C@@H](N)CC(C)C)nn3)CC2)nc(N2CCN(C(=O)[C@H](Cc3cc4ccccc4[nH]3)n3cc([C@@H](N)CC(C)C)nn3)CC2)n1`, for which the inhibition is 33.5%.

On to `C#CCOCCOCCOCCNc1nc(N2CCN(C(=O)[C@H](Cc3cc4ccccc4[nH]3)n3cc(C(N)CC(C)C)nn3)CC2)nc(N2CCN(C(=O)[C@H](CCC(=O)O)n3cc(C(N)[C@H](C)CC)nn3)CC2)n1` (stereo partly specified), for which the inhibition was -7.16%.

As to `C#CCOCCOCCOCCNc1nc(N2CCOCC2)nc(N2CCN(C(=O)[C@H](Cc3cc4ccccc4[nH]3)n3cc([C@@H](N)CC(C)C)nn3)CC2)n1`, the inhibition is -3.36%.

As for `CCOC(=O)C1CCN(C(=O)COc2ccc(S(=O)(=O)N3CCCC3)cc2C)CC1`, the inhibition was 8.86%.

As to `N/C(=N\c1nc2c(c(=O)[nH]1)CCCC2)Nc1ccc(Oc2ccccc2)cc1`, the inhibition is 18%.

Consider `Cn1c(=O)c2c(nc(CN3CCC(C(N)=O)CC3)n2Cc2c(Cl)cccc2Cl)n(C)c1=O`, for which the inhibition is -2.69%.

`O=C(/C=C/c1ccc(F)cc1)N1CCCN(C(=O)/C=C/c2ccc(F)cc2)CC1`: the inhibition is 10.8%.

Take `Cc1ccc(/C=C/C(=O)N2CCN(c3ccc(F)cc3)CC2)o1`: the inhibition was -2.28%.

Consider `CCOCCn1c(SCC)nc2c1c(=O)[nH]c(=O)n2C`, for which the inhibition was -10.1%.

With `COc1ccc(Nc2nc(C)cc(=O)[nH]2)cc1`, the inhibition was -16.4%.

For the molecule `Cc1cc(C)nc(-n2nc(C)c(Oc3ccccc3O)c2C)n1`, the inhibition is -0.16%.

Consider `Cc1cc(C)n(-c2nnc(C)c(=O)[nH]2)n1`, for which the inhibition is -3.09%.

Turning to `Cc1nn(-c2ccccn2)c(C)c1Oc1ccccc1O`, the inhibition was 7.63%.

On to `Cc1cc(C)n(-c2nc(O)cc(=O)[nH]2)n1`, for which the inhibition was -5.24%.

As to `Cc1cc(Nc2ccc(Cl)cc2)n(-c2cccc(Cl)c2)n1`, the inhibition was 4.87%.

Take `Cc1ccc(OCC(=O)Nc2ccc(Cl)cc2C(=O)c2ccccc2)cc1`: the inhibition is -2.12%.

`CCOc1ccc(CNC(=S)N/N=C\c2ccc([N+](=O)[O-])cc2)cc1`: the inhibition is 2.73%.

Consider `O=C(NCC(c1ccco1)N1CCCCC1)C(c1ccccc1)c1ccccc1` (stereo unspecified), for which the inhibition was 2.31%.

On to `CC(Oc1ccc(Cl)cc1Cl)c1ccnc2nc(N3CCOCC3)nn12` (stereo unspecified), for which the inhibition was 7.65%.

Regarding `O=C1c2ccccc2C(Nc2ccc(S(=O)(=O)N3CCCCC3)cc2)N1Cc1ccco1` (stereo unspecified), the inhibition was 2.32%.

As to `O=C1c2ccccc2C(Nc2ccc3nc(-c4cccnc4)[nH]c3c2)N1Cc1ccco1` (stereo unspecified), the inhibition is 44%.

As to `COc1ccc(NC2c3ccccc3C(=O)N2Cc2ccco2)cc1OC` (stereo unspecified), the inhibition is 8.29%.

Take `CCOc1ccccc1NC1c2ccccc2C(=O)N1Cc1ccco1` (stereo unspecified): the inhibition was 11.3%.

Turning to `CCOC(=O)CNC(=O)CSc1nnc(-c2ccc(OC)cc2)n1CC`, the inhibition was -3.53%.

For `O=C(c1ccco1)N1CCN(Cc2nc(Cc3ccccc3)no2)CC1`, the inhibition was -8.56%.

For `C#CCn1c(-c2ccccc2)ccc(C#N)c1=O`, the inhibition is 8.84%.

As for `CCn1c(-c2ccccc2)ccc(C#N)c1=O`, the inhibition was -9.1%.

`CS(=O)(=O)N(CC(=O)Nc1cccc(Cl)c1Cl)c1ccccc1`: the inhibition is -0.62%.

Consider `O=C(COC(=O)c1ccc(=O)[nH]c1)Nc1cccc(S(=O)(=O)N2CCOCC2)c1`, for which the inhibition is 9.81%.

`CC1CCC/C(=N/NC(=O)c2ccccc2-n2cccc2)C1` (stereo unspecified): the inhibition is -3.77%.

In the case of `COc1ccc(-n2c(C)cc(/C=C3\C(=O)NN(c4ccccc4)C3=O)c2C)cc1`, the inhibition was 12.4%.

For `CC(=O)N(Cc1nc2sc(C)c(C)c2c(=O)[nH]1)C1CCCC1`, the inhibition was -8.34%.

Turning to `Cc1sc2nc(CN(C(=O)NC3CCCCC3)C3CCCCC3)[nH]c(=O)c2c1C`, the inhibition was 3.17%.

As for `O=C(Nc1ccncc1)c1ccc(NS(=O)(=O)c2cccc(F)c2)cc1`, the inhibition was 7.32%.

Consider `NC(N)=N/N=C/c1ccccc1`, for which the inhibition is 12.3%.

For `CCN(Cc1ccccc1)c1ccc(/C=N/N2CCOCC2)cc1`, the inhibition is 2.24%.

Turning to `Cc1ccccc1CN1C[C@@H]2C[C@@H](c3cn[nH]c3-c3ccccc3)N3CCC[C@@]23C1=O`, the inhibition was -6.92%.

In the case of `O=C(Nc1ccn(Cc2ccccc2F)n1)c1ccc(COc2cc(Cl)ccc2Cl)o1`, the inhibition is 10.4%.

Regarding `O=C(Nc1ccn(Cc2c(F)c(F)cc(F)c2F)n1)c1ccc(COc2ccc(Cl)cc2Cl)o1`, the inhibition was 4.49%.

For the molecule `O=C(c1ccc(F)cc1F)N1CCN(c2ncccn2)CC1`, the inhibition was 3.87%.

Regarding `Cc1[nH]c2ccccc2c1/C=N/n1cnnc1`, the inhibition was 3.82%.

With `Cc1[nH]c2ccccc2c1/C=N/O`, the inhibition was 57.2%.

Consider `N#CC(C(=O)C1CCCCC1)c1nc2ccccc2[nH]1` (stereo unspecified), for which the inhibition was 56.9%.

Turning to `O=C(Nc1nc2ccccc2[nH]1)C1CCCC1`, the inhibition is -2.34%.

`N#CC(C(=O)CCN1C(=O)C2CC=CCC2C1=O)c1nc2ccccc2[nH]1` (stereo unspecified): the inhibition is -15.5%.

Consider `O=C(Nc1nc2ccccc2[nH]1)C1CC1`, for which the inhibition was -2.55%.

Turning to `O=C(c1ccc2c(c1)OCCO2)C1CCN(C(=O)c2ccc(F)c(F)c2)CC1`, the inhibition is 5.15%.

Consider `Cc1cc(C)c(C(=O)C[n+]2cccc(C(N)=O)c2)c(C)c1`, for which the inhibition was -6.58%.

For the molecule `Cc1oc(-c2ccccc2)nc1C(=O)N1CCN(c2ccc(F)cc2)CC1`, the inhibition is 0.48%.

In the case of `O=C1N=C(N2CCOCC2)S/C1=C\c1ccc(-c2ccccc2Cl)o1`, the inhibition is 2.45%.

In the case of `Cc1ccccc1-c1ccc(/C=C2/SC(N3CCOCC3)=NC2=O)o1`, the inhibition is -0.65%.

Regarding `CS(=O)(=O)c1ccc2nc(NC(=O)C3CCCO3)sc2c1` (stereo unspecified), the inhibition was -7.03%.

On to `CCN(Cc1cc(=O)n2ccsc2n1)Cc1nc2ccccc2c(=O)[nH]1`, for which the inhibition was -0.5%.

As for `COc1cc2nc(CN(C)Cc3nc4ccccc4c(=O)[nH]3)[nH]c(=O)c2cc1OC`, the inhibition was -3.41%.

With `CCN(Cc1nc2ccccc2c(=O)[nH]1)Cc1nc2cc(OC)c(OC)cc2c(=O)[nH]1`, the inhibition is -5.3%.

In the case of `CSc1ccc(CN(C)Cc2nc3ccccc3c(=O)[nH]2)cc1`, the inhibition was -5.14%.

Regarding `Cc1nn(CC(=O)NC(C)c2ccccc2)c(=O)c2ccccc12` (stereo unspecified), the inhibition was -2.29%.

Regarding `CC1Cc2ccccc2N1C(=O)CSc1nc2c(c(=O)n(C)c(=O)n2C)n1Cc1ccc(F)cc1` (stereo unspecified), the inhibition was -3.29%.

As for `COCCn1c(NC(=S)NC(=O)C23CC4CC(CC(C4)C2)C3)cc(=O)[nH]c1=O`, the inhibition is -0.61%.

In the case of `COC(=O)c1cccc(-n2c(CCC(=O)O)ccc2-c2cccs2)c1`, the inhibition was 6.42%.

With `CCN(CC)c1ccc(N=Cc2ccccc2[N+](=O)[O-])cc1`, the inhibition was 15.5%.

Turning to `CN(/N=C/c1ccc([N+](=O)[O-])o1)c1ccccc1`, the inhibition was 1.22%.

As for `COc1cccc(CC2(CO)CCCN(C/C=C/c3ccccc3OC)C2)c1` (stereo unspecified), the inhibition is 39.9%.

On to `COc1ccc(/C=C/CN2CCCC(CO)(Cc3cccc(Cl)c3)C2)cc1` (stereo unspecified), for which the inhibition was 2.62%.

Take `NC(=S)NC1CC2C=CC1C2` (stereo unspecified): the inhibition was -6.06%.

A word on the inhibition: it is the relative decrease from the control value, in per cent.

The values above are taken from PubChem BioAssay AID1626 (SRMLSC, 2009).
